Reference: PubChem BioAssay AID624491 (Broad Institute, 2012)
Out of some 1,800 compounds screened, about 1,400 (78%) were called active. Not shown: some 2% with an inconclusive outcome.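 The calls were made as follows: active = fitted curve crossing a set activation limit at or below the highest valid dose tested; inconclusive = flat fit at 30 to 70% activation, or poor fit; inactive = the rest, including signal decreases.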 So high a share suggests a set chosen from earlier hits. The list is a sample of the results. Measured potencies and affinities stand elsewhere.

assay: N-linked glycosylation inhibitors, luciferase reporter, dose response, D54 ERlucT cells, luminescence, cherry-picks (AID 624491); settings: 24 h, 100% = twice neutral-control luminescence; series mostly up to 19.5 µM;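 also: signal gain reflects blocked N-linked glycosylation of a luciferase reporter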

Activation (NLG inhibition), inactive:
COc1cc(/C=C(/C(=O)c2cccs2)c2nc3ccccc3[nH]2)cc(OC)c1O
O=C(N/N=C/c1ccc2c(c1)OCO2)C1COc2ccccc2O1 (centres undefined)
N#Cc1c(NC(=O)/C=C/c2ccco2)sc2c1CCCC2
COC(=O)C1=C(C(=O)OC)[C@@H]2N(Cc3ccccc3)c3ccccc3[C@@]23C[C@@H](C(=O)OC)N(C(=O)c2cc(C)oc2C)C3=N1
CC(C)C1N=C(c2ccc3c(c2)OCO3)CC(c2ccccc2O)N1 (centres undefined)
CC(=O)c1ccc(OCC(O)CN2CCN(CCN3C(=O)c4cccc5cccc(c45)C3=O)CC2)cc1 (centres undefined)
COc1ccc(-c2cc(C(F)F)n3ncc(C(=O)n4ccnc4C)c3n2)cc1
Cc1ccc(-c2cc(C(F)F)n3ncc(C(=O)N4CCc5ccccc54)c3n2)cc1
CC(=O)N(C(C)=O)n1c(C)nc2sc3c(c2c1=O)CCCC3
O=C1/C(=C/c2ccccc2)CCc2ccc(Cl)nc21
COc1cccc(-n2c(SCC(=O)NC3CCCCC3)nc3n[nH]c(C)c3c2=N)c1
NC(=O)c1ccc2c(=O)n3c(-c4cc(Cl)c(N)c(Cl)c4)csc3nc2c1
Cc1ccnc(NC(=O)Nc2ccc3c(c2)N(C)C(=O)CS3)c1
COC(=O)c1ccc(Oc2cc(C)nc(-n3nc(C)cc3C)n2)cc1
Cc1ccc2cc3c(N)c4c(C)ccc(C)c4nc3nc2c1
Cc1cc(N2CCN(c3ccc([N+](=O)[O-])c4cccnc34)CC2)c2ccccc2n1
Cc1ccc(N2C(=O)c3cccc4c([N+](=O)[O-])ccc(c34)C2=O)c2cccnc12
Cc1ccc2c(c1)NC(=O)[C@@]1(C)[C@@H](c3ccccc3)[C@H]3COc4ccccc4[C@@H]3N1C2=O
CCN(CC)c1ccc(/C=C/c2cccc[n+]2C)c(OC)c1
O=C(N/N=C/c1ccccn1)c1sc2ccccc2c1Cl
COc1ccc(C=C(c2nc3ccccc3s2)c2nc3ccccc3s2)cc1O
CC(=O)Nc1cccc(-c2ccnc3c2CC(C(=O)NCc2ccco2)O3)c1 (centres undefined)
Nc1nc(-c2ccccn2)nc(N)c1Cc1ccc(Cl)cc1Cl
CC(=O)Nc1cccc(-c2ccnc3c2CC(C(=O)NCc2ccc(F)c(F)c2)O3)c1 (centres undefined)
COc1ccc(CNC(=O)C2Cc3c(-c4ccc5c(c4)OCO5)ccnc3O2)cc1OC (centres undefined)
CN(C)Cc1c(O)ccc2c1O/C(=C\C=C\c1ccccc1)C2=O
COc1ccc(OC)c(NS(=O)(=O)c2ccc(N3CCCC3=O)cc2)c1
COc1ccc(Cl)cc1/C=C/c1ccc2cccc(O)c2n1
O=C(CC(O)c1ccncc1)c1ccccc1O (centres undefined)
CCOC(=O)c1[nH]c2ccc(F)cc2c1NC(=O)C(C)N1CCc2cc(OC)c(OC)cc2C1 (centres undefined)
C#CC(=O)CC1(CN(Cc2ccccc2)C(=O)OC(C)(C)C)CCCCC1
CCN(CC(=O)Nc1ccccc1OC)CC(=O)Nc1ccccc1-c1ccccc1
COC(=O)c1cc(=O)n(Cc2ccc3c(c2)OCO3)c(=Nc2ccc(F)c(Cl)c2)s1
CC1=C([N+](=O)[O-])C(c2ccccc2)C2=C(N1)c1ccccc1C2=O (centres undefined)
COc1cc2cc(/C=C/C(=O)c3ccco3)c(Cl)nc2cc1OC
COc1ccc([N+](=O)[O-])cc1NC(=O)CCN1CCN(CCO)CC1
NC(=O)CC(NC(=O)c1ccc(Br)cc1)c1ccc(N2CCCCCCC2)c([N+](=O)[O-])c1 (centres undefined)
NC(=O)CC(NC(=O)Cc1ccc(Cl)cc1)c1ccc(NC2CC3CCC2C3)c([N+](=O)[O-])c1 (centres undefined)
NC(=O)CC(NC(=O)Cc1ccc(Br)cc1)c1ccc(NCc2cc(F)ccc2F)c([N+](=O)[O-])c1 (centres undefined)
NC(=O)CC(NC(=O)Cc1ccc(Br)cc1)c1ccc(NC2CCCC2)c([N+](=O)[O-])c1 (centres undefined)
CC(C)Nc1ccc(C(CC(N)=O)NC(=O)Cc2ccc(Br)cc2)cc1[N+](=O)[O-] (centres undefined)
CCCOc1ccc(F)cc1-c1cc(C(=O)Nc2ccc(C(C)C)cc2)[nH]n1
Oc1c(Br)cc(Br)cc1CNc1cccc2cccnc12
Nc1c(C(=O)Nc2ccc(S(=O)(=O)N3CCCC3)cc2)sc2nc3cc4c(cc3cc12)CCC4
c1ccc2c(-c3nc4ccccc4[nH]3)cccc2c1
CCc1nn(C(C)C(=O)N2CCN(c3ccc(OC)cc3)CC2)c(=O)c2cc3occc3n12 (centres undefined)
COc1cccc(C(=O)Nc2ccc3c(c2)C(=O)c2ccccc2C3=O)c1
O=C(Nc1ccccc1-c1ccccc1)C1CCCC1
CC#CC#Cc1cccc(=O)o1
O=C(/C=C/c1ccccc1)c1ccc2c3c(cccc13)CC2
Cc1cc(NC(=O)CSc2nc3ccccc3c(=O)n2C2CCCC2)no1
Cc1cc(NC(=O)/C=C/C(=O)N(CC(=O)NC2CCCC2)c2ccc(F)cc2)no1
Nc1nc(Nc2ccccc2)sc1C(=O)c1ccccc1
COc1ccccc1N1CCN(C(=O)c2ccc(Cl)c(S(=O)(=O)NCc3ccco3)c2)CC1
COc1cc2ccccc2cc1C(=O)N1CCc2ccccc21
CCOc1ccc(S(=O)(=O)Nc2cc(OC)ccc2OC)cc1
COCCCNC(=O)c1cccc2c(-c3ccc(O)c(OC)c3)coc12
COc1cc(-c2nc3cnccn3c2Nc2ccc(C)cc2)ccc1O
COc1cc(OC)cc(C(=O)NNC(=O)c2ccc3ccccc3n2)c1
CC(C)[n+]1ccn(C2=C([O-])c3ccccc3C(=O)/C2=N\S(=O)(=O)c2ccccc2)c1
O=C(CNC(=O)N1CC(=O)Nc2ccccc21)NCCCc1ccccc1
CC(C)c1ccc(NC(=O)[C@@H](NC(=O)N2CC(=O)Nc3ccccc32)C(C)C)cc1
CCC(C)[C@H](NC(=O)N1CC(=O)Nc2ccccc21)C(=O)Nc1ccccc1C (some centres undefined)
O=C(Nc1cccc2ncccc12)c1ccc([N+](=O)[O-])o1
O=C(Nc1cccc(-c2nc3ncccc3o2)c1)c1sc2ccccc2c1Cl
C(=N\Nc1nc2ccccc2[nH]1)/c1ccc2ncccc2c1
COc1ccc(/C=C/C(=O)c2ccccc2)cc1COc1ccccc1F
CC1(C(=O)NCC2CCOCC2)Cc2c(-c3cccc(C(F)(F)F)c3)ccnc2O1 (centres undefined)
CC(=O)Nc1cccc(-c2ccnc3c2CC(C)(C(=O)NCc2cccc(Cl)c2)O3)c1 (centres undefined)
CC1(C(=O)NCC2CC2)Cc2c(-c3cccc(C(F)(F)F)c3)ccnc2O1 (centres undefined)
Cc1nc(C)c(C(=O)N/N=C/c2c[nH]c3ccccc23)s1
CCOc1ccc(C(C)=O)cc1COc1cccnc1[N+](=O)[O-]
O=C(Oc1c(Cl)cc(Cl)c2cccnc12)c1ccco1
COc1ccccc1NC(=O)c1ccc(-c2ccc(Br)cc2)o1
Cc1ccc(OCCNC(=O)c2cccc(S(=O)(=O)NCc3ccccc3)c2)cc1
CCCCn1c(SCC(=O)Nc2cc(C(F)(F)F)cc(C(F)(F)F)c2)nnc1C(CC)N(C)C (centres undefined)
COc1ccc(Oc2ccc(/C=C/C(=O)c3cccc(OC)c3)cc2[N+](=O)[O-])cc1
Cc1cnc2cc(Cl)c(Cl)cc2n1
CCOC(=O)C1=C(C)N=C2SC=C(C)N2C1c1ccc(OC)cc1 (centres undefined)
COc1ccc(CCNC(=O)c2cc(-c3ccco3)on2)cc1OC
O=C(C=Cc1cccnc1)c1ccccc1
O=C(/C=C/c1cccnc1)c1ccc(F)c(F)c1
O=C(/C=C/c1ccccc1Cl)c1ccc(O)cc1
CCOC(=O)c1[nH]c(C)c(C(=O)c2ccc(C)cc2)c1C
